The chains are these.
T1: UNK ZnF1-3 (human, UniProt Q9C0B0 31-174)
T1 sequence: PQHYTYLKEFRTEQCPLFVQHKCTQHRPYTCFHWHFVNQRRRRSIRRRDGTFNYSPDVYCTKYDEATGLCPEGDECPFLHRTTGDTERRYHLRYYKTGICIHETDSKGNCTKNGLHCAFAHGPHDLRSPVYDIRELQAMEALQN

B1: chr7:54825262:54825263:-_ENSG00000132432_ENST00000352861|hu_hu|hu_hu_hu_mus_False|48_58 (ssRNA)
RNA: GGGAGUUCUACAGUCCGACGAUCCUGCCGGCUGGGCUCCACAAACUGCAUUACCUGAUCCAUGUUUGUUGGAUGGCACACCUAAAAUGCCAGGGACCGUAGCUCAGGAGAGAACCGAGCCCAACGGAACCGGAAGCUGGCAACCAACAGAGGAUUGAGCAUCA
B2: chr2:48026839:48026840:+_ENSG00000116062_ENST00000540021|hu_hu|hu_hu_hu_mus_False|1_48 (ssRNA)
RNA: GGGAGUUCUACAGUCCGACGAUCAUAGUGAGCCACUAGCGUCCUAAAUCUGGAACAGUGGCGGUCAUCCGAAAACUGGCCGAUGAAAAACUUUCCCAGUGAAGUGUCCACAAAGCAAACACCAUACACACGAGUGUGGCCAGACAACAGAGGAUUGAGCAUCA
B3: 133975328_133975448_5492_3pUTR_ENSG00000205060_ENST00000378509|human|control|control (ssRNA)
RNA: GGGAGUUCUACAGUCCGACGAUCUCUCCCAUUCCAGCUUGGUACACACUGAACACAUUUGAGGCUUAUGACUGGUUCUUUUACUUACAAAUAUUGUUUAGACACAUUUUCAAAUGUCACACCAAUCAAUAAUAAUAAGGAAUGCAACAGAGGAUUGAGCAUCA
B4: 58873449_58873569_2464_3pUTR_ENSMUSG00000025092_ENSMUST00000066285|mouse|control|control (ssRNA)
RNA: GGGAGUUCUACAGUCCGACGAUCAUCCAAGAUCAUUUUAAAAGACCUCCAAUGAAUGUUUCCCCCACCCUACCCUGCCCCCGGCACAGAGUGGGCGUCCUAAGCCUUCCCUUUCAGAGCCCUCUUCCAAGCAGGCUGCACCCACAACAGAGGAUUGAGCAUCA
B5: 243667512_243667632_2619_3pUTR_ENSG00000117020_ENST00000366539|human|control|control (ssRNA)
RNA: GGGAGUUCUACAGUCCGACGAUCUUCUCAUCACUAAAAAAUAAAUACUACUGCAAUAUAAACAAAAUCAUAAAAGGACAUUCAAAGUUUCAACAUCUGAGAAAAAGCUAAUUCACGUAGAACUGAAAGUAAAAAAUUAAAUAACAACAGAGGAUUGAGCAUCA
B6: 120959283_120959403_3001_3pUTR_ENSG00000154114_ENST00000422003|human|control|control (ssRNA)
RNA: GGGAGUUCUACAGUCCGACGAUCUGAAGAAUUUACAAGUCACCUAAAAAUUUCAUAAAAAAAUUAAAUUUGUAGGAGGGGUAGAAUUAUGUAACAAAGGUCAAAAGGUCAAAUGCAAUCAGAUAAUAACUGCAUUCUUUGAAACAACAGAGGAUUGAGCAUCA
B7: chr10:115881139:115881140:-_ENSG00000165813_ENST00000369287|hu_hu|FALSE|FALSE (ssRNA)
RNA: GGGAGUUCUACAGUCCGACGAUCAUAAAAAUAUUUUCACCAGGGUAGCAUAUAUAACAACAUUUACAUUAUUAAGGAUUCUAUUUUUUUCUUUUACUGAUAAAUCUUGGUUUAAAUUUGCAUGUAACAAUUUUUAGAAAAUAACAACAGAGGAUUGAGCAUCA
B8: 62642993_62643113_3073_3pUTR_ENSMUSG00000032244_ENSMUST00000034775|mouse|control|control (ssRNA)
RNA: GGGAGUUCUACAGUCCGACGAUCCAUAUGUGUCCUCAUUCCUUUUCAUCUUACACCUAAUUAGGGAGACACCAAUGCCCUAUGGAAAGGCAGUUUCCAAUUUUUAAAGAUACAACACACAAGGACAGGGCUAGAAAAGGACGACAACAGAGGAUUGAGCAUCA
B9: chr1:109605286:109605287:-_ENSG00000197780_ENST00000461096|hu_mus|hu_hu_hu_mus_True|88_108 (ssRNA)
RNA: GGGAGUUCUACAGUCCGACGAUCAAGAACAAUAACAACAUUCAGUAUACUUAAAUCAUGCAAUUAUCCUUAUUAUAAGCUAAGCAGAAUAAUAAUUUAAUACCGUAAGUGAACUACACACAAAGCCUGAACCGCGAAAAUGGUCAACAGAGGAUUGAGCAUCA
B10: chr8:42881778:42881779:+_ENSG00000168172_ENST00000307602|hu_hu|FALSE|FALSE (ssRNA)
RNA: GGGAGUUCUACAGUCCGACGAUCCUGAAGUUAGGGGCAAUCUGCAGGUUUGUGUUUCAGGAGGCAGGCAAACCAAAGGUAAGAACAUCUUCUGAUUAACUGUAAGAUGGGAUAAUUUUUAUGAAUACAACUUCAGAAAGCAUCCAACAGAGGAUUGAGCAUCA
B11: chr5:135513207:135513208:+_ENSG00000113658_ENST00000545279|hu_hu|FALSE|FALSE (ssRNA)
RNA: GGGAGUUCUACAGUCCGACGAUCAAUGUAAGCUCACAGUAUCUGUACUCAAAGUUUCUCUAAAAUUAAAACAAGUCCACUAACAAUAUAAUUGAAAAGAAUACUUCUGCAUUAUGAAACAGAAGAUAUGGGGUUCAGAGGGGACAACAGAGGAUUGAGCAUCA
B12: chr11:21040623:21040624:+_ENSMUSG00000020134_ENSMUST00000093290|mus_mus|motif|central (ssRNA)
RNA: GGGAGUUCUACAGUCCGACGAUCAAUGUGCACGGUGCUAGGCUUCACCCCAUUUGCCUUAGGUCUUUUAAACAAAGCAAACCGGCUUUUCCUCCUUCCUCUAUCACCGUUUGGGAGAGAUCCAUUAUAUCCUAAGACAAUGAGCAACAGAGGAUUGAGCAUCA

Over roughly 24,000 sequences, “enrichment r” has its median near 0.99; the highest 2% begin near 3.7. The entries come from a sample that favours the highest values as a whole.

The assay concerns the target T1, UNK ZnF1-3. Put plainly: nsRBNS (natural sequence RNA bind-n-seq); RBNS binding buffer (assumed for nsRBNS): 25 mM Tris pH 7.5, 150 mM KCl, 3 mM MgCl2, 0.01% Triton X-100, 500 ug/ml BSA, 20 U/ml SUPERase-In, 4 C; UNK is unkempt and MSI1 is Musashi-1; names of the RNAs are library labels; protein concentration not given here; high values mean tight binding.
B1 came in with a binding signal of 1.16 enrichment R.
With B2, the binding signal was 1.03 enrichment R.
Turning to B3, the binding signal worked out at 1.3 enrichment R.
In the case of B4, the binding signal was 5.4 enrichment R.
Then B5, with 5.18 enrichment R; and B6, with 4.1 enrichment R.
For B7, the binding signal is 3.75 enrichment R.
For the molecule B8, the binding signal was found to be 1.66 enrichment R.
Then B9, with 0.813 enrichment R; and B10, with 3.56 enrichment R.
Turning to B11, the binding signal turned out to be 1.67 enrichment R.
Then B12, with 0.75 enrichment R.

Source of the values: paper PMC12136788.
